# Assay results reported in PubChem BioAssay (EPA / NIEHS).
# Several values for one entry are separate records, joined by “and”; a condition that tells them apart may be missing. Identical values can stand only once. Records with an inconclusive call do not appear. More than one record can exist for a structure, and the calls need not agree. Activity calls are given as the source filed them. How the source made its calls, unless noted: active means hit-call score of the fitted dose curve at least 0.9, where 1 is the maximum; inactive means score below 0.9.
# Tests used:
# [1] = ATG_TGFb_CIS: Attagene CIS-FACTORIAL HepG2 Assay for human Transforming Growth Factor (TGF) (AID 2282967); conditions: HepG2 Attagene CIS TGFb reporter, mRNA transcription; actives raise or lower the signal
# Summary of the method: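 Bidirectional fitting relative to DMSO gave the endpoint. Underlying data: reporter mRNA from HepG2 cells carrying transiently transfected cis-regulated reporter constructs, harvested 24 h after dosing and analyzed by RT-PCR and capillary electrophoresis.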
# [2] = ATG_VDRE_CIS: Attagene CIS-FACTORIAL HepG2 Assay for human Vitamin D Receptor Element (VDRE) (AID 2282968); conditions: HepG2 VDRE cis-reporter transcription, actives raise or lower the signal
# Summary of the method: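 Reporter mRNA induction, quantified by capillary electrophoresis of fluorescently labelled RT-PCR products, was read 24 h after dosing HepG2 cells carrying transiently transfected cis-regulated reporter units; gain or loss relative to DMSO.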
# [3] = target: Nuclear receptor subfamily 1 group I member 3 (Homo sapiens) (UniProt Q14994); test: ATG_CAR_TRANS: Attagene TRANS-FACTORIAL HepG2 Assay for human Constitutive Androstane Receptor (CAR) (AID 2282969; active means hit-call score of the fitted dose curve at least 0.9, where 1 is the maximum;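 further: activators raise reporter mRNA above DMSO so AC50 marks induction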); conditions: HepG2 Attagene TRANS-FACTORIAL CAR reporter
# Sequence of Nuclear receptor subfamily 1 group I member 3 (Homo sapiens) (Q14994 whole entry, looked up, the tested form may be a part): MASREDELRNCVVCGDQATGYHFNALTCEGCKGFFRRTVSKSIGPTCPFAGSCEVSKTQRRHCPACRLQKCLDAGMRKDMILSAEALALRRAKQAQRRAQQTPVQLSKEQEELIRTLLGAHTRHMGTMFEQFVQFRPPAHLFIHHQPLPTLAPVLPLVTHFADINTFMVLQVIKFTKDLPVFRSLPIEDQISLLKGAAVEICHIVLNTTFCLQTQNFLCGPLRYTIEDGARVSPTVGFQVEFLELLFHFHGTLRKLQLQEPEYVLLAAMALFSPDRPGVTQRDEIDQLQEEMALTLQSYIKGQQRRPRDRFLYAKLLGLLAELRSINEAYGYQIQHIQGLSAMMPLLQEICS
# Summary of the method: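 Readout is reporter mRNA induction, quantified by fluorescent primer extension and capillary electrophoresis after RT-PCR. Cells were HepG2 transiently carrying chimeric NR-Gal4 constructs with GAL4-UAS reporters, treated for 24 h; activity scored upward from DMSO.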
# [4] = target: Estrogen receptor (Homo sapiens) (UniProt P03372); test: ATG_ERa_TRANS: Attagene TRANS-FACTORIAL HepG2 Assay for human Estrogen Receptor alpha (ERa) (AID 2282970; active means hit-call score of the fitted dose curve at least 0.9, where 1 is the maximum); conditions: HepG2 Attagene TRANS ERa GAL4 reporter, mRNA
# Sequence of Estrogen receptor (Homo sapiens) (P03372 whole entry, looked up, the tested form may be a part): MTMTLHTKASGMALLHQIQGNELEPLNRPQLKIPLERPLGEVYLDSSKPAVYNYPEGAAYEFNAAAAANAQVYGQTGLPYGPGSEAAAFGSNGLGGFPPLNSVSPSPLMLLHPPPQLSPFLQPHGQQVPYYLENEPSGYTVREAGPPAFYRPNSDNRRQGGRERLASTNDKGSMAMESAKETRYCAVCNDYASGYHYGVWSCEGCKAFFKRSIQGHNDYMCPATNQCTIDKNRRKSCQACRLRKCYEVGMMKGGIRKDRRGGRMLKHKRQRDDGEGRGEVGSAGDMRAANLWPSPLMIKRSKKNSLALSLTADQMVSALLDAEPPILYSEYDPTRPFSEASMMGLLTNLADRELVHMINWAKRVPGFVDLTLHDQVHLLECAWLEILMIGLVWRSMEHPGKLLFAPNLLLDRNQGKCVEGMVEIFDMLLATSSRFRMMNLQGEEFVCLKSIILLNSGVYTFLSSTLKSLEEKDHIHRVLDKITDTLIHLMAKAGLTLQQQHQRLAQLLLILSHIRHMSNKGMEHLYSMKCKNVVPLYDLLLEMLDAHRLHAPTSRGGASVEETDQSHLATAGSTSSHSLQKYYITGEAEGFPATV
# Summary of the method: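 HepG2 cells transiently transfected with multiplexed GAL4-UAS reporter units; ERa activity read via exogenous chimeric NR-Gal4 protein. After 24 hour compound exposure, reporter mRNA measured by RT-PCR with 6-FAM labelling and capillary electrophoresis; gain-of-signal fitted relative to DMSO.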
# [5] = target: X-box-binding protein 1 (Homo sapiens) (UniProt P17861); test: ATG_Xbp1_CIS: Attagene CIS-FACTORIAL HepG2 Assay for human X-box Binding Protein 1 (XBP1) (AID 2282972); conditions: HepG2 XBP1 cis-element reporter, Attagene multiplex; actives raise or lower the signal
# Sequence of X-box-binding protein 1 (Homo sapiens) (P17861 whole entry, looked up, the tested form may be a part): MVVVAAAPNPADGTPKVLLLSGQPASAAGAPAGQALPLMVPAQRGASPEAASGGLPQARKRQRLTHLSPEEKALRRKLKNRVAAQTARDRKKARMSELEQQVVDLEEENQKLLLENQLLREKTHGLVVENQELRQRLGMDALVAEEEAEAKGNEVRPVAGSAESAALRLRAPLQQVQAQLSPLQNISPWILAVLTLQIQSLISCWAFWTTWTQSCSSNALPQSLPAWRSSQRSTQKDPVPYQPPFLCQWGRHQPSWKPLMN
# Summary of the method: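 Fluorescence-labelled cDNA fragments from reporter transcripts, separated by capillary electrophoresis, give the signal. Source: HepG2 cells transfected with promoter-driven reporter units, harvested 24 h post-dose. DMSO served as reference for bidirectional curve fitting.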
# [6] = ATG_M_19_TRANS: Attagene TRANS-FACTORIAL HepG2 Assay for M19 Transcription Factor (Internal Marker) (AID 2282974; active means hit-call score of the fitted dose curve at least 0.9, where 1 is the maximum); conditions: HepG2 Attagene TRANS-FACTORIAL M19 internal marker reporter
# Summary of the method: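 Background-control readout: after 24 h chemical exposure of transfected HepG2 carrying GAL4-driven reporter units, RNA was reverse-transcribed, amplified, fluorescently labeled and sized by capillary electrophoresis; gain-of-signal fit against DMSO.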
# [7] = target: Steroid hormone receptor ERR1 (Homo sapiens) (UniProt P11474); test: ATG_ERRa_TRANS: Attagene TRANS-FACTORIAL HepG2 Assay for human Estrogen-Related Receptor alpha (ERRa) (AID 2282971; active means hit-call score of the fitted dose curve at least 0.9, where 1 is the maximum); conditions: HepG2 Attagene TRANS reporter, ERRa transactivation
# Sequence of Steroid hormone receptor ERR1 (Homo sapiens) (P11474 whole entry, looked up, the tested form may be a part): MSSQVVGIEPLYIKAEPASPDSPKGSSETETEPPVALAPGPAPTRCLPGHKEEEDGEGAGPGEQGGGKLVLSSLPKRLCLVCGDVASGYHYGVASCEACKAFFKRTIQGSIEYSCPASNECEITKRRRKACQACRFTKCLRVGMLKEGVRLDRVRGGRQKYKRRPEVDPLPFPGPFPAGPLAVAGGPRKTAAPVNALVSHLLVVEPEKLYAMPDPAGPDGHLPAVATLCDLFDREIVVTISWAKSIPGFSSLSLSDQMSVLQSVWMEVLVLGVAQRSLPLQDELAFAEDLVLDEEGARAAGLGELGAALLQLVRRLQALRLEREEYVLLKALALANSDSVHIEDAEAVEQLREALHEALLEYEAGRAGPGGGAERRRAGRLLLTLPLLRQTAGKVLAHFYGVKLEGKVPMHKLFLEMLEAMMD
# Summary of the method: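 HepG2 cells transiently transfected with multiplexed GAL4-UAS reporter units reading chimeric ERRa-Gal4 activity; 24 h compound exposure. Reporter mRNA measured by RT-PCR, 6-FAM labelling, HpaI digest and capillary electrophoresis; gain of signal fitted versus DMSO baseline.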
# [8] = ATG_GAL4_TRANS: Attagene TRANS-FACTORIAL HepG2 Assay for GAL4 (Internal Marker) (AID 2282976; active means hit-call score of the fitted dose curve at least 0.9, where 1 is the maximum); conditions: HepG2 Attagene TRANS GAL4 internal marker reporter
# Summary of the method: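 HepG2 cells transiently transfected with multiplexed GAL4-UAS reporter constructs were dosed for 24 h. Reporter mRNA was measured by RT-PCR, 6-FAM primer extension, HpaI digestion and capillary electrophoresis, and gain of signal was fitted relative to DMSO.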
# [9] = ATG_Hpa5_TRANS: Attagene TRANS-FACTORIAL HepG2 Assay for human GAL4-Hpa5 Hepatocyte Transcription Factor Basal Promoter (AID 2282975; active means hit-call score of the fitted dose curve at least 0.9, where 1 is the maximum;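 further: hits are increases in reporter mRNA over DMSO baseline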); conditions: HepG2 Attagene GAL4-Hpa5 transcription reporter
# Summary of the method: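 Basal-promoter GAL4 background control within the HepG2 trans-factorial panel of transiently transfected reporter units. Reporter mRNA is measured 24 h after dosing by RT-PCR and capillary electrophoresis, fitted for gain of signal versus DMSO.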
# [10] = target: Androgen receptor (Homo sapiens) (UniProt P10275); test: ATG_AR_TRANS: Attagene TRANS-FACTORIAL HepG2 Assay for human Androgen Receptor (AR) (AID 2282973; active means hit-call score of the fitted dose curve at least 0.9, where 1 is the maximum); conditions: HepG2 Attagene TRANS-FACTORIAL AR reporter transcription
# Sequence of Androgen receptor (Homo sapiens) (P10275 whole entry, looked up, the tested form may be a part): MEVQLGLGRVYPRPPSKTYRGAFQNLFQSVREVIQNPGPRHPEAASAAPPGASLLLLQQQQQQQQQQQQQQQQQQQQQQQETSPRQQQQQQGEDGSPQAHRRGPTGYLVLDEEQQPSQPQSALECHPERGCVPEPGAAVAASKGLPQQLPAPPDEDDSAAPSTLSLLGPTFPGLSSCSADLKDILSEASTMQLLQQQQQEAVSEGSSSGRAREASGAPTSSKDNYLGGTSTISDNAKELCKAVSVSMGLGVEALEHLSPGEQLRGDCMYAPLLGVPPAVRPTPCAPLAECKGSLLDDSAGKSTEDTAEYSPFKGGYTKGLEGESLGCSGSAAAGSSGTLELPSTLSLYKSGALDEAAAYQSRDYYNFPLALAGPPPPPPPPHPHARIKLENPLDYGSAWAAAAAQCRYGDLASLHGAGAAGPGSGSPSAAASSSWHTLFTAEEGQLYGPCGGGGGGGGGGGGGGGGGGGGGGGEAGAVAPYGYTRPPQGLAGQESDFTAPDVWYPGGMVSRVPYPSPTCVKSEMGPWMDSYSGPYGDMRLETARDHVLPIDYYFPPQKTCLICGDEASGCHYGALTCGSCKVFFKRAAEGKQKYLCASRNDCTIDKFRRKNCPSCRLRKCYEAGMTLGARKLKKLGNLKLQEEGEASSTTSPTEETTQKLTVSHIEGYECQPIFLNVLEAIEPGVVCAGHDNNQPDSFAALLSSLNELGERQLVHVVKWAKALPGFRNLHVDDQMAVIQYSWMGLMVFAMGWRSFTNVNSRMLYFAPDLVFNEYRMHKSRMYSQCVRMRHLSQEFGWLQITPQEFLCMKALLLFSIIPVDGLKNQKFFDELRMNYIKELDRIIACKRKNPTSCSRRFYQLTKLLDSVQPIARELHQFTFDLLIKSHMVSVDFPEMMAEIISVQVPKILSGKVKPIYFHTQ
# Summary of the method: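 HepG2 cells transiently transfected with multiplexed GAL4-UAS reporter units and chimeric NR-Gal4 fusion; 24 h compound exposure. Reporter mRNA measured by RT-PCR, 6-FAM labelling, HpaI digestion and capillary electrophoresis; gain-of-signal fitted relative to DMSO baseline.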
compound,measurement,setting,value
ClC(Cl)=C(c1ccc(Cl)cc1)c1ccc(Cl)cc1,outcome,[1],inactive
same,AC50,[2],100 µM (active)
same,outcome,[2],inactive
same,outcome,[3],inactive
same,AC50,[4],12.2 µM (active) and 4.03 µM (active) and 3.46 µM (active)
same,outcome,[4],inactive
same,AC50,[5],150 µM (active)
same,outcome,[5],inactive
same,outcome,[6],inactive
O=C(O)C(F)(F)C(F)(F)C(F)(F)C(F)(F)C(F)(F)C(F)(F)C(F)(F)C(F)(F)C(F)(F)F,AC50,[1],48.9 µM (active) and 14.6 µM (active)
same,outcome,[1],inactive
same,outcome,[3],inactive
same,AC50,[4],25.4 µM (active) and 22.6 µM (active) and 17.2 µM (active)
same,outcome,[7],inactive
same,AC50,[5],50.8 µM (active) and 50 µM (active)
same,outcome,[5],inactive
same,outcome,[6],inactive
same,outcome,[8],inactive
Cc1ccccc1CO[C@@H]1C[C@@]2(C(C)C)CC[C@]1(C)O2,outcome,[1],inactive
same,AC50,[2],21.4 µM (active)
same,outcome,[3],inactive
same,outcome,[5],inactive
CCC(C)c1cc([N+](=O)[O-])cc([N+](=O)[O-])c1O (stereo not given),outcome,[1],inactive
same,AC50,[2],12.6 µM (active)
same,outcome,[3],inactive
same,AC50,[4],0.807 µM (active)
same,AC50,[5],10.2 µM (active)
Cc1ccccc1[N+](=O)[O-],outcome,[1],inactive
same,outcome,[2],inactive
same,outcome,[3],inactive
same,outcome,[5],inactive
same,outcome,[8],inactive
CCCCCCCCCc1ccc(O)cc1,outcome,[1],inactive
same,AC50,[2],151 µM (active)
same,outcome,[2],inactive
same,outcome,[3],inactive
same,AC50,[4],5.66 µM (active) [middle of 4 runs]
same,AC50,[5],32.8 µM (active)
same,outcome,[5],inactive
same,outcome,[6],inactive
CCOCCOC(C)=O,outcome,[1],inactive
same,outcome,[2],inactive
same,outcome,[5],inactive
CCC(C)(CC)c1cc(NC(=O)c2c(OC)cccc2OC)on1,outcome,[1],inactive
same,AC50,[2],0.977 µM (active)
same,outcome,[5],inactive
same,outcome,[6],inactive
same,outcome,[9],inactive
O=NN(c1ccccc1)c1ccccc1,outcome,[1],inactive
same,AC50,[4],23.6 µM (active)
same,outcome,[5],inactive
Cc1cccc([N+](=O)[O-])c1,outcome,[1],inactive
same,outcome,[2],inactive
same,outcome,[4],inactive
same,outcome,[5],inactive
ClC1=C(Cl)[C@]2(Cl)[C@@H]3[C@@H]4C[C@@H]([C@H]5O[C@@H]45)[C@@H]3[C@@]1(Cl)C2(Cl)Cl,outcome,[1],inactive
same,AC50,[2],17.6 µM (active)
same,AC50,[4],5.89 µM (active)
same,outcome,[5],inactive
COS(=O)(=O)OC,outcome,[1],inactive
same,outcome,[2],inactive
same,outcome,[5],inactive
Cc1cccc(C)c1N,outcome,[1],inactive
same,outcome,[5],inactive
same,outcome,[8],inactive
CCC(=O)O[C@H]1CC[C@H]2[C@@H]3CCC4=CC(=O)CC[C@]4(C)[C@H]3CC[C@]12C,outcome,[1],inactive
same,AC50,[5],141 µM (active) [middle of 4 runs]
same,AC50,[10],632 nM (active) [middle of 4 runs]
same,outcome,[6],inactive
same,outcome,[8],inactive
O=C(NC(=O)c1c(F)cccc1F)Nc1cc(Cl)c(OC(F)(F)C(F)F)c(Cl)c1,outcome,[1],inactive
same,outcome,[3],inactive
same,outcome,[4],inactive
same,outcome,[5],inactive
same,outcome,[10],inactive
same,outcome,[8],inactive
CC#Cc1cc(C)nc(Nc2ccccc2)n1,outcome,[1],inactive
same,AC50,[2],65.6 µM (active)
same,outcome,[5],inactive
NS(=O)(=O)C(F)(F)C(F)(F)C(F)(F)C(F)(F)C(F)(F)C(F)(F)C(F)(F)C(F)(F)F,outcome,[1],inactive
same,outcome,[3],inactive
same,AC50,[4],25.8 µM (active) and 7.34 µM (active) and 5.15 µM (active)
same,AC50,[5],41.7 µM (active) and 39.9 µM (active) and 50 µM (active)
same,outcome,[6],inactive
O=S(=O)(O)C(F)(F)C(F)(F)C(F)(F)C(F)(F)F,outcome,[1],inactive
same,outcome,[2],inactive
same,outcome,[5],inactive
same,outcome,[6],inactive
same,outcome,[8],inactive
Cc1cc2c3c(c1)C(c1ccccc1)=N[C@@H](NC(=O)c1ccncc1)C(=O)N3CC2,outcome,[1],inactive
same,AC50,[2],5.69 µM (active)
same,outcome,[4],inactive
same,AC50,[5],100 µM (active)
same,outcome,[6],inactive
same,outcome,[8],inactive
Nn1cnnc1,outcome,[1],inactive
same,outcome,[2],inactive
same,AC50,[4],26 µM (active)
same,outcome,[5],inactive
Cc1cc(O)ccc1Cl,outcome,[1],inactive
same,outcome,[2],inactive
same,AC50,[4],40.4 µM (active)
same,outcome,[5],inactive
same,outcome,[6],inactive
CCSC(=O)N(CC)C1CCCCC1,outcome,[1],inactive
same,AC50,[2],18.1 µM (active)
same,outcome,[4],inactive
same,outcome,[5],inactive
same,outcome,[6],inactive
O=C(O)C(F)(F)C(F)(F)C(F)(F)C(F)(F)C(F)(F)F,outcome,[1],inactive
same,outcome,[2],inactive
same,outcome,[5],inactive
same,outcome,[6],inactive
C[C@]12CCC(=O)C=C1CC[C@@H]1[C@@H]2CC[C@]2(C)C(=O)CC[C@@H]12,outcome,[1],inactive
same,AC50,[4],65.1 nM (active) and 9.14 nM (active) and 9.25 nM (active)
same,outcome,[5],inactive
same,outcome,[8],inactive
C1CC2OC2CC1C1CO1 (stereo not given),outcome,[1],inactive
same,outcome,[2],inactive
same,outcome,[5],inactive
same,outcome,[6],inactive
Clc1ccc(C(Cl)(Cl)Cl)cc1,outcome,[1],inactive
same,outcome,[7],inactive
same,outcome,[5],inactive
same,outcome,[8],inactive
O=C(NC(=O)c1cc(F)c(F)cc1Cl)Nc1cc(F)ccc1N1CCC(C(=O)O)CC1,outcome,[1],inactive
same,outcome,[2],inactive
same,outcome,[5],inactive
same,outcome,[6],inactive
same,outcome,[8],inactive
CCCN(CCC)N=O,outcome,[1],inactive
same,outcome,[2],inactive
same,outcome,[4],inactive
same,outcome,[5],inactive
same,outcome,[8],inactive
Cc1ccc(O)c(C)c1,outcome,[1],inactive
same,outcome,[4],inactive
same,outcome,[7],inactive
same,outcome,[5],inactive
same,outcome,[6],inactive
same,outcome,[8],inactive
C=CC(N)=O,outcome,[1],inactive
same,AC50,[2],100 µM (active)
same,outcome,[7],inactive
same,outcome,[5],inactive
same,outcome,[8],inactive
c1ccc(-c2ccccc2)cc1,outcome,[1],inactive
same,outcome,[4],inactive
same,outcome,[5],inactive
same,outcome,[10],inactive
same,outcome,[6],inactive
same,outcome,[8],inactive
O=C(N[C@H]1CN2CCC1CC2)c1cc2ccoc2cn1,outcome,[1],inactive
same,outcome,[2],inactive
same,outcome,[4],inactive
same,outcome,[5],inactive
CN(C)c1nc(=O)n(C2CCCCC2)c(=O)n1C,outcome,[1],inactive
same,outcome,[2],inactive
same,outcome,[4],inactive
same,outcome,[5],inactive
same,outcome,[9],inactive
CCC(C)(c1ccc(O)cc1)c1ccc(O)cc1,outcome,[1],inactive
same,outcome,[3],inactive
same,AC50,[5],54.8 µM (active) and 52.7 µM (active) and 16.7 µM (active)
same,outcome,[5],inactive
same,outcome,[6],inactive
CC1=C2C[C@H]3[C@@H](CC=C4C[C@@H](O)CC[C@@]43C)[C@@H]2CC[C@]12O[C@@H]1C[C@H](C)CN[C@H]1[C@H]2C,outcome,[1],inactive
same,outcome,[2],inactive
same,outcome,[4],inactive
same,outcome,[5],inactive
same,outcome,[8],inactive
N#Cc1ccc(N(CC(N)=O)CC(F)(F)F)cc1C(F)(F)F,outcome,[1],inactive
same,outcome,[2],inactive
same,outcome,[4],inactive
same,outcome,[5],inactive
same,outcome,[6],inactive
same,outcome,[8],inactive
CCCCCCOC(=O)c1ccccc1C(=O)OCCCCCC,outcome,[1],inactive
same,outcome,[3],inactive
same,outcome,[4],inactive
same,outcome,[5],inactive
same,outcome,[8],inactive
C=CC(=O)NCNC(=O)C=C,outcome,[1],inactive
same,outcome,[2],inactive
same,outcome,[5],inactive
same,outcome,[10],inactive
Oc1ccc(Cl)cc1Cl,outcome,[1],inactive
same,outcome,[2],inactive
same,AC50,[4],64 µM (active)
same,outcome,[5],inactive
